# Source: PubChem BioAssay (NCATS)
# Records with an inconclusive call do not appear. The source holds several records for some structures; these can differ, active in one and inactive in another. Activity calls are given as the source filed them. Calls come from the whole dose curve; as a rule, active = well fitted curve in the direction sought with a large enough effect; inconclusive = small, poorly fitted or top-dose-only effect, or another doubt; inactive = no such curve, though single readings can be large; an effect the other way counts as inactive or inconclusive.
# Legend:
# [1] = target: Retinal dehydrogenase 2 (Homo sapiens) (UniProt O94788); experiment: qHTS for Inhibitors of the Aldehyde Dehydrogenase Family (ALDH1A2) Confirmation screens (AID 2061314); note: potency is the fitted concentration of half-maximal effect; nearly all actives have a fitted effect of over 65% in size
# [2] = target: Retinaldehyde dehydrogenase 3 (Homo sapiens) (UniProt P47895); experiment: qHTS for Inhibitors of the Aldehyde Dehydrogenase Family (ALDH1A3) Primary screen (AID 2061315);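 note: plate controls were DMSO vehicle for no effect and reference inhibitor for full effect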
# [3] = target: Aldehyde dehydrogenase 1A1 (Homo sapiens) (UniProt P00352); experiment: qHTS for Inhibitors of the Aldehyde Dehydrogenase Family (ALDH1A1) Confirmatory screens (AID 2061316); note: potency is the fitted concentration of half-maximal effect; nearly all actives have a fitted effect of over 65% in size
# [4] = BET inhibitor-based combinations targeting novel dependencies in MECOM-rearranged (r) AML: SET-2 cell line (AID 2202231); details: SET-2 AML cells viability, CellTiter-Glo luminescence, 48 h; viability: stronger effect = lower value, concentration not given here; note: nearly all actives have a fitted effect of over 35% in size; note: potency is the fitted concentration of half-maximal effect;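 for viability: plate controls were DMSO treated cells for no effect and wells without cells for full effect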
# Outline: (§1)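 A 48 hr incubation preceded viability reading by CellTiter-Glo, with 15 min room-temperature development. Dose series had 11 points; normalization used DMSO and empty wells; AUC was computed and mean-centered per line as Z-AUC.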
# [5] = BET inhibitor-based combinations targeting novel dependencies in MECOM-rearranged (r) AML: OCI-AML3 cell line (AID 2202232); details: Potency: OCI-AML3 viability; note: nearly all actives have a fitted effect of over 35% in size; note: potency is the fitted concentration of half-maximal effect;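 for viability (% of control): series mostly up to about 46 µM; plate controls were DMSO vehicle wells for no effect and wells without cells for full effect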
# Outline: as §1
# [6] = BET inhibitor-based combinations targeting novel dependencies in MECOM-rearranged (r) AML: MV-4-11 cell line (AID 2202233); note: nearly all actives have a fitted effect of over 45% in size; note: potency is the fitted concentration of half-maximal effect;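 for viability, % of control: plate controls were DMSO for no effect and blank wells for full effect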
# Outline: (§2)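 Each compound is tested in an 11-point concentration series against 500 seeded cells/well for 48 hr. The luminescent viability signal is normalized to DMSO and blank wells, then reduced to AUC and a cell-line-centred Z-AUC.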
# [7] = BET inhibitor-based combinations targeting novel dependencies in MECOM-rearranged (r) AML: HNT-34 cell line (AID 2202234); note: nearly all actives have a fitted effect of over 35% in size; note: potency is the fitted concentration of half-maximal effect;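 for viability (% of control): plate controls were vehicle wells for no effect and cell-free wells for full effect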
# Outline: as §2
# [8] = BET inhibitor-based combinations targeting novel dependencies in MECOM-rearranged (r) AML: UCSD-AML1 cell line (AID 2202235); note: nearly all actives have a fitted effect of over 40% in size; note: potency is the fitted concentration of half-maximal effect;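 for viability (% of control): series mostly up to about 46 µM; plate controls were DMSO vehicle wells for no effect and blank wells for full effect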
# Outline: as §2
# [9] = BET inhibitor-based combinations targeting novel dependencies in MECOM-rearranged (r) AML: AML-191 cell line (AID 2202236; note: nearly all actives have a fitted effect of over 35% in size; note: potency is the fitted concentration of half-maximal effect;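 for viability (% of control): plate controls were vehicle wells for no effect and wells without cells for full effect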)
# Outline: as §1
# [10] = BET inhibitor-based combinations targeting novel dependencies in MECOM-rearranged (r) AML: AML-194 cell line (AID 2202237; note: nearly all actives have a fitted effect of over 40% in size; note: potency is the fitted concentration of half-maximal effect;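 for viability (% of control): plate controls were vehicle wells for no effect and wells without cells for full effect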)
# Outline: as §1
compound,measurement,setting,value
O=C(c1ccccc1O)N(Cc1ccco1)Cc1cccs1,Potency,[1],22.5 µM (active)
same,Potency,[2],inactive
same,Potency,[3],11.3 µM (active)
CCOC(=O)c1c(-c2ccc(C)o2)csc1NC(=O)CSc1nnnn1-c1ccccc1,Potency,[1],5.04 µM (active)
same,Potency,[2],inactive
same,Potency,[3],0.4 µM (active)
Cc1cc(C)nc(NC(=S)N2CCN(c3ccc(Cl)nn3)CC2)c1,Potency,[2],inactive
CC(C)(C)OC(=O)N[C@@H](Cc1ccc(O[S+](=O)([O-])c2cccc3cnccc23)cc1)C(=O)N1CCN(Cc2ccccc2)CC1,Potency,[2],inactive
OCc1ccc(-c2ccc3ncnc(NCc4nccs4)c3c2)o1,Potency,[1],14.2 µM (active)
same,Potency,[2],inactive
same,Potency,[3],4 µM (active)
Nc1nccn2c(C3CCC(C(=O)O)CC3)nc(-c3cc4cccc(Cl)c4[nH]3)c12 (configuration not stated),Potency,[4],7.42 µM (active)
same,Potency,[5],4.68 µM (active)
same,Potency,[6],2.35 µM (active)
same,Potency,[7],1.48 µM (active)
same,Potency,[8],1.05 µM (active)
CN(C)c1ccc(-c2nc3ncc(Cl)c(N4CCN(CC(=O)Nc5nccs5)CC4)c3[nH]2)cc1,viability,[4],105% (inactive)
same,Potency,[5],1.62 µM (active)
same,Potency,[6],0.723 µM (active)
C[C@H]1CC2[C@@H]3CCC4=CC(=O)C=C[C@]4(C)[C@@]3(F)[C@@H](O)C[C@]2(C)[C@@]1(O)C(=O)CO (some centres not stated),viability,[4],115% (inactive)
same,Potency,[5],inactive
same,Potency,[6],inactive
same,Potency,[7],inactive
Cc1cc(-c2cnn3c(NCC4CC(C)(O)C4)cc(Oc4cccnc4)nc23)ccc1C(=O)NC1CC1 (configuration not stated),Potency,[4],1.18 µM (active)
same,Potency,[5],0.263 µM (active)
same,Potency,[6],0.332 µM (active)
same,Potency,[7],0.934 µM (active)
CN1CCN(c2ccc(Nc3ncc4cc(C#N)c(=O)n(C5CCCC5)c4n3)cc2)CC1,Potency,[4],1.18 µM (active)
same,Potency,[5],0.105 µM (active)
same,Potency,[6],0.186 µM (active)
CC1(C)C(N(O)C(=O)Nc2ccc(Cl)cc2)N(c2ccc(Cl)cc2)C(=O)N1CC(=O)N/N=C/C=C/c1ccc([N+](=O)[O-])o1 (configuration not stated),Potency,[4],20.9 µM (active)
same,Potency,[5],3.32 µM (active)
same,Potency,[6],4.68 µM (active)
same,Potency,[7],13.2 µM (active)
Cc1cc(Nc2ncnc3ccc(NC4=NC(C)(C)CO4)cc23)ccc1Oc1ccn2ncnc2c1,Potency,[4],20.9 µM (active)
COC(=O)[C@@H]1CC2=CC(=O)CC[C@]2(C)[C@@]23O[C@@H]2C[C@@]2(C)[C@@H](CC[C@@]24CCC(=O)O4)[C@H]13,viability,[4],106% (inactive)
same,Potency,[5],inactive
same,Potency,[6],inactive
same,Potency,[7],inactive
same,Potency,[8],inactive
same,Potency,[9],inactive
CC(C)n1ncnc1-c1cn2c(n1)-c1ccc(O[C@@H](C)C(N)=O)cc1OCC2,viability,[4],99% (inactive)
same,Potency,[5],2.35 µM (active)
COc1ccc(-c2cc(C(O)C3CCCCN3)c3ccccc3n2)cc1 (configuration not stated),Potency,[2],inactive
same,Potency,[4],14.8 µM (active)
same,Potency,[5],20.9 µM (active)
same,Potency,[6],2.95 µM (active)
same,Potency,[8],9.34 µM (active)
same,Potency,[9],14.8 µM (active)
same,Potency,[10],11.8 µM (active)
CC(C)Oc1ccc(-c2nc(-c3cccc4c3CC[C@@H]4NCCO)no2)cc1C#N,viability,[4],97.4% (inactive)
COc1ncc(-c2ccc3nccc(-c4ccnnc4)c3c2)cc1NS(=O)(=O)c1ccc(F)cc1F,Potency,[4],0.332 µM (active)
same,Potency,[5],0.0833 µM (active)
same,Potency,[6],0.105 µM (active)
same,Potency,[7],0.263 µM (active)
same,Potency,[8],0.0372 µM (active)
CC1=C2[N-][C@H]([C@H](CC(N)=O)[C@@]2(C)CCC(=O)NC[C@@H](C)OP(=O)([O-])O[C@H]2[C@@H](O)[C@@H](n3cnc4cc(C)c(C)cc43)O[C@@H]2CO)[C@]2(C)N=C(C(C)=C3N=C(C=C4N=C1[C@@H](CCC(N)=O)C4(C)C)[C@@H](CCC(N)=O)[C@]3(C)CC(N)=O)[C@@H](CCC(N)=O)[C@]2(C)CC(N)=O.O.[Co+2],viability,[4],95.1% (inactive)
COc1ccc2c(c1)CCc1sc(NC(=O)c3ccc(Br)cc3)nc1-2,Potency,[3],10.2 µM (active)
Cn1cc(C[C@@H](N)C(=O)O)c2ccccc21,viability,[4],113% (inactive)
same,viability (% of control),[5],111% [at 8.46 µM] (inactive)
same,"viability, % of control",[6],103% [at 8.46 µM] (inactive)
same,viability (% of control),[7],100% [at 8.46 µM] (inactive)
same,viability (% of control),[8],112% [at 8.46 µM] (inactive)
same,viability (% of control),[9],110% [at 8.46 µM] (inactive)
CNC(=O)Cn1cc(-c2ccc3c(c2)C(F)CC32NC(=O)N(CC(=O)N(Cc3ccc(F)cc3)[C@@H](C)C(F)(F)F)C2=O)cn1 (some centres not stated),Potency,[4],3.72 µM (active)
same,viability,[4],103% (inactive)
same,Potency,[6],11.8 µM (active)
same,Potency,[7],0.0742 µM (active)
same,Potency,[8],118 nM (active) and inactive
same,Potency,[9],inactive
same,Potency,[10],inactive
Cc1ccnc(N(C)C(=S)N2CCN(c3cccc(C(F)(F)F)c3)CC2)c1,Potency,[3],11.3 µM (active)
